The record followed here is PubChem BioAssay (NCATS).

A short description of test [1]: qHTS of pediatric cancer cell lines to identify multiple opportunities for drug repurposing: Confirmatory screen for control Hh wild type fibroblast cells (AID 1347121). Note: nearly all actives have a fitted effect of over 70% in size. Note: potency is the fitted concentration of half-maximal effect. In a few lines: (§1)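 Cells (500-1,000/well) rested 5 h, then received compounds for 48 h; metabolically active cells were measured by CellTiter-Glo luminescence. Final concentrations spanned up to 46 µM (MIPE, 11-point) or 0.59 nM-46 µM (NPC, 8-point) in primary screens, 11-point in follow-ups.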

Test [2] can be described thus: qHTS of pediatric cancer cell lines to identify multiple opportunities for drug repurposing: Confirmatory screen for U-2 OS cells (AID 1347122). Note: nearly all actives have a fitted effect of over 65% in size. Note: potency is the fitted concentration of half-maximal effect. The procedure, abridged: as §1
Test [3] is described as follows: qHTS of pediatric cancer cell lines to identify multiple opportunities for drug repurposing: Confirmatory screen for RD cells (AID 1347124).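 Note: cells exposed to compound for 48 h before viability readout; nearly all actives have a fitted effect of over 65% in size.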 Note: potency is the fitted concentration of half-maximal effect. The procedure, abridged: as §1
Test [4] can be described thus: qHTS of pediatric cancer cell lines to identify multiple opportunities for drug repurposing: Confirmatory screen for Rh18 cells (AID 1347125). Note: nearly all actives have a fitted effect of over 55% in size. Note: potency is the fitted concentration of half-maximal effect. In a few lines: as §1
A short description of test [5]: qHTS of pediatric cancer cell lines to identify multiple opportunities for drug repurposing: Confirmatory screen for SK-N-SH cells (AID 1347129).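 Note: cells exposed to compound for 48 h before viability read; nearly all actives have a fitted effect of over 60% in size.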 Note: potency is the fitted concentration of half-maximal effect. The procedure, abridged:
as §1

Test [6] concerns Zika virus NS2B-NS3 protease (unlinked). Briefly: Optimization of GU AMC qHTS for Zika virus inhibitors: Unlinked NS2B-NS3 protease assay (AID 1347151). Note: nearly all actives have a fitted effect of over 80% in size. Note: potency is the fitted concentration of half-maximal effect. The procedure, abridged:
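Fluorescence read-out (340 nm ex / 450 nm em) of AMC peptide cleavage, taken immediately and after 15 min at room temperature (~20% conversion). Enzyme was the unlinked NS2B–NS3 complex at 25 nM in Tris pH 8.0 buffer.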

Test [7] concerns Zika virus NS2B-NS3 protease. Briefly: Primary screen GU AMC qHTS for Zika virus inhibitors (AID 1347154). Note: nearly all actives have a fitted effect of over 70% in size. Note: potency is the fitted concentration of half-maximal effect. In a few lines:
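Fluorogenic AMC-substrate cleavage by noncovalent NS2B-NS3 protease complex (25 nM, pH 8.0 Tris buffer with Tween 20) followed for 15 minutes at room temperature (~20% conversion). Percent inhibition from ex340/em450 signal change, fitted by 4-parameter Hill equation.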

Test [8] addresses N-terminal Xaa-Pro-Lys N-methyltransferase 1 (Homo sapiens) (UniProt Q9BV86). The experiment in a line: qHTS Assay for Inhibitors of N-terminal methyltransferase 1 (NTMT1): LOPAC validation of the NTMT1 SAHH-coupled ThioGlo3 Assay (AID 1347143).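 Note: SAH from peptide methylation measured as thiol fluorescence via SAHH coupling and ThioGlo3; nearly all actives have a fitted effect of over 70% in size.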 Note: potency is the fitted concentration of half-maximal effect. In a few lines: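 Inhibition of NTMT1 methylation of peptide SPKRIA is followed by converting SAH with SAHH and labelling the released thiol with ThioGlo3. Plates are read at 340/450nm before and 30 min after reagent addition, both at room temperature.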

Another test has as its target Furin (Homo sapiens) (UniProt P09958). The experiment in a line: Furin counterscreen qHTS for Zika virus inhibitors (AID 1347149). Note: nearly all actives have a fitted effect of over 70% in size. Note: potency is the fitted concentration of half-maximal effect. The procedure, abridged: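 Fluorogenic cleavage of BOC-RVRR-AMC (2 microM final, Km ~15 µM) was monitored (ex 340, em 450 nm) at 37C after 15 min RT preincubation of 5 nM furin with compounds in HEPES pH 7.0 buffer with CaCl2 and Triton X-100. Percent inhibition was fitted to a 4-parameter Hill curve.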

The subject of test [9] is Zika virus NS2B-NS3 protease (linked construct). Briefly: Confirmatory screen NINDS AMC qHTS for Zika virus inhibitors (AID 1347152). Note: nearly all actives have a fitted effect of over 70% in size. Note: potency is the fitted concentration of half-maximal effect. In a few lines: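 Linked NS2B-NS3 1 nM, Tris pH 8.0/0.01% Tween 20; cpd 15 min RT dark; + Nle-KRR-AMC 10 µM (Km 18.3 µM); read 0 and 15 min, 340/450 nm; %inh vs controls, 4-param Hill.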
The nature of test [10]: Confirmatory screen NINDS Rhodamine qHTS for Zika virus inhibitors (AID 1347161).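 Note: purified Zika NS2B-NS3 protease with linked NS2B cofactor domain and Rhodamine110 peptide substrate; series mostly up to about 110 µM; nearly all actives have a fitted effect of over 60% in size.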 In a few lines: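 Aprotinin served as in-plate control. Conditions: 25 nM linked NS2B-NS3, pH 8.0 Tris buffer, titrated compounds, 15 min preincubation and 15 min reaction with 1.5 microM Rhod110 substrate at room temperature.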
Test [11] has as its system Zika virus NS2B-NS3 protease (unlinked complex). The experiment in a line: Confirmatory screen GU AMC qHTS for Zika virus inhibitors (AID 1347153). Note: nearly all actives have a fitted effect of over 70% in size. In a few lines: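 Fluorescence change (ex 340/em 450 nm) over 15 min, ~20% substrate conversion, normalized to no-inhibitor and no-enzyme controls, then Hill-fitted. Unlinked protease at 25 nM; AMC peptide 10 µM.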
A short description of test [12]: qHTS of pediatric cancer cell lines to identify multiple opportunities for drug repurposing: Confirmatory screen for Rh41 cells (AID 1347123).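 Note: 48 h compound exposure; nearly all actives have a fitted effect of over 60% in size.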 Note: potency is the fitted concentration of half-maximal effect. In a few lines: as §1
Test [13] is described as follows: qHTS of pediatric cancer cell lines to identify multiple opportunities for drug repurposing: Confirmatory screen for Rh30 cells (AID 1347126). Note: nearly all actives have a fitted effect of over 55% in size. Note: potency is the fitted concentration of half-maximal effect. The procedure, abridged: as §1
A short description of test [14]: qHTS of pediatric cancer cell lines to identify multiple opportunities for drug repurposing: Confirmatory screen for OHS-50 cells (AID 1347128).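 Note: compound exposure lasted 48 h at 37 degrees C; nearly all actives have a fitted effect of over 55% in size.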 Note: potency is the fitted concentration of half-maximal effect. The procedure, abridged: as §1
Test [15] has as its system Zika virus NS2B-NS3 protease (unlinked complex). The experiment in a line: Primary screen GU Rhodamine qHTS for Zika virus inhibitors: Unlinked NS2B-NS3 protease assay (AID 1347159). Note: potency is the fitted concentration of half-maximal effect; nearly all actives have a fitted effect of over 60% in size. In a few lines: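 A qHTS format was used, with compound concentrations ranging up to 114 microM. Each compound was preincubated with 25 nM NS2B-NS3 protease, and the substrate was then added at 1.5 microM. Curves were fitted with a 4-parameter Hill model.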

“And” between values parts separate entries of the source, which are not always exact repeats. Identical values can stand only once. Inconclusive results are not listed. The source made the active and inactive calls. Calls come from the whole dose curve; as a rule, active = well fitted curve in the direction sought with a large enough effect; inconclusive = small, poorly fitted or top-dose-only effect, or another doubt; inactive = no such curve, though single readings can be large; an effect the other way counts as inactive or inconclusive.

Sequence of N-terminal Xaa-Pro-Lys N-methyltransferase 1 (Homo sapiens) (Q9BV86 whole entry, looked up): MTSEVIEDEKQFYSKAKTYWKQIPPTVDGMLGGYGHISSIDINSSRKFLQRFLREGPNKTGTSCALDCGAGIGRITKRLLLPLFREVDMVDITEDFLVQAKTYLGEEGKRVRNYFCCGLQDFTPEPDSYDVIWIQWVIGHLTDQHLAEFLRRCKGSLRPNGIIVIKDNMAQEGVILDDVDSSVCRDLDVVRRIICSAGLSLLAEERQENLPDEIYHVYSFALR
Sequence of Furin (Homo sapiens) (P09958 whole entry, looked up): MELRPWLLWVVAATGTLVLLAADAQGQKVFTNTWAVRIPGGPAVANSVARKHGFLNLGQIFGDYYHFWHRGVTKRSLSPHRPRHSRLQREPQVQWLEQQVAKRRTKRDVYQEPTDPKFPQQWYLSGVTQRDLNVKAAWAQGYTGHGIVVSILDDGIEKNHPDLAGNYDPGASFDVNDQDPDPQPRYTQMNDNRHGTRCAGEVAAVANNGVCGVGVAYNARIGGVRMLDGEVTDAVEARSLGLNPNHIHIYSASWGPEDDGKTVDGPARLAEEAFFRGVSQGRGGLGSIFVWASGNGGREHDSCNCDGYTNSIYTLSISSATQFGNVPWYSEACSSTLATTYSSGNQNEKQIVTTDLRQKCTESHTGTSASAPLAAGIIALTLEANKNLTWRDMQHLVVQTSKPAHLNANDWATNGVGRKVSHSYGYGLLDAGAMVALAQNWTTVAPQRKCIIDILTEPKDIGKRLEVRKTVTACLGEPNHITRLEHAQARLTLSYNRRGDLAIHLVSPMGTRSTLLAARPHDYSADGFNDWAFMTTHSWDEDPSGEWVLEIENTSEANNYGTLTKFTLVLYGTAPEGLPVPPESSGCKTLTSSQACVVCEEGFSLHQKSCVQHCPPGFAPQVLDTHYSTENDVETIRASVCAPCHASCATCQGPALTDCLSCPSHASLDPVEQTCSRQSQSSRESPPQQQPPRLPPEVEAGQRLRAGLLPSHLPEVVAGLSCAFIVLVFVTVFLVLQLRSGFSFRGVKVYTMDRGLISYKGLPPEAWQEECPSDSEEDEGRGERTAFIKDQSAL

Regarding `COc1cc2c(c(OC)c1OC)-c1ccc(OC)c(=O)cc1[C@@H](NC(C)=O)CC2`, the Potency result in test [1], in test [4], in [5], in [6] and in test [7] was “inactive” in each case. Moreover, the Potency is 0.112 µM (active) in test [2] and 0.0708 µM (active) in test [3].
On to `COc1cc2nc(N3CCN(C(=O)c4ccco4)CC3)nc(N)c2cc1OC`, for which the Potency in test [8] was 28.2 µM (active); with Furin (Homo sapiens), 14.9 µM (active); in test [6], 26.7 µM (active); in [9], 10.5 µM (active). Further, the Potency result in test [10] was “inactive”.
Regarding `Cc1cnc(C(=O)NCCc2ccc(S(=O)(=O)NC(=O)NC3CCCCC3)cc2)cn1`, the Potency result (in test [8]; with Furin (Homo sapiens); in test [6]; in test [9]; in [11]; in test [10]) was “inactive” each time.
Consider `CCOC(=O)Nc1ccc(NCc2ccc(F)cc2)nc1N`, for which the Potency in test [8] was 50.1 µM (active); in test [6], 23.8 µM (active). Also, the Potency result in test [9], in [11] and in [10] was “inactive” each time.
With `CCC1(c2ccccc2)C(=O)NCNC1=O`, the Potency entry in [1], in [2], in test [12], in test [3], in [4] and in [13] was “inactive” each time. Also, the Potency result in [14], in test [5], in [8], in [6] and in test [7] was “inactive” each time.
`CC(=O)OCC(CCn1cnc2cnc(N)nc21)COC(C)=O`: the Potency in test [8] is 56.2 µM (active); in [6], 26.7 µM (active).
Turning to `O=C(c1ccc(OCCN2CCCCC2)cc1)c1c(-c2ccc(O)cc2)sc2cc(O)ccc12`, the Potency result in [1], in test [2], in test [4], in test [6] and in test [7] was “inactive” in each case. In addition, the figures for the Potency in test [12] and in test [13] were 20.8 µM (active) and 3.69 µM (active), respectively.
Regarding `O=C1c2c(O)ccc(O)c2C(=O)c2c(NCCNCCO)ccc(NCCNCCO)c21`, the Potency was 14.7 µM (active) in test [1]; 5.22 µM (active) in test [2]; 0.465 µM (active) in test [12]; 2.61 µM (active) in test [3]; 2.61 µM (active) in [4]; 4.14 µM (active) in test [13]. In addition, the Potency in test [14] was 2.33 µM (active); in [5], 0.526 µM (active); in [8] it was 50.1 µM (active). For the same compound, the Potency result in test [6] and in test [7] was “inactive” throughout.
As to `CC[C@@]1(O)C(=O)OCc2c1cc1n(c2=O)Cc2cc3c(CN(C)C)c(O)ccc3nc2-1`, the Potency entry in [1], in [8], in [6] and in test [7] was “inactive” in each case. Further, the Potency in test [2] is 10.4 µM (active); in test [12] it was 3.69 µM (active); in [3], 5.85 µM (active); in test [4], 5.22 µM (active); in test [13] it was 2.93 µM (active); in [14], 0.329 µM (active). The Potency in test [5] was 6.62 µM (active); in test [15], 20 µM (active).
As for `NC12CC3CC(CC(C3)C1)C2`, the Potency result in [1], in [2], in test [12], in test [3], in [4] and in [13] was “inactive” in each case. For the same compound, the Potency entry in [14], in test [5], in [8], in test [6] and in test [7] was “inactive” throughout.
Turning to `CC(C)C(=O)Nc1ccc([N+](=O)[O-])c(C(F)(F)F)c1`, the Potency result in test [1], in [5], in [6] and in test [7] was “inactive” each time.
With `NC(=O)NO`, the Potency result in test [1], in [12], in test [3], in test [4], in test [14] and in test [8] was “inactive” in each case. For the same compound, the Potency result in [6] and in test [7] was “inactive” each time. In test [2], the Potency was 23.3 µM (active).
Consider `O=C(CCCN1CCC(O)(c2ccc(Cl)cc2)CC1)c1ccc(F)cc1`, for which the Potency entry in test [8], in test [6] and in test [7] was “inactive” throughout.
For `COc1ccc2c(c1)c(CC(=O)O)c(C)n2C(=O)c1ccc(Cl)cc1`, the Potency entry in [8], in test [6] and in test [7] was “inactive” in each case.
As to `CN(C)CCOC(c1ccccc1)c1ccccc1`, the Potency entry in test [8], in [6] and in test [7] was “inactive” throughout.
On to `CC12CC3CC(C)(C1)CC(N)(C3)C2`, for which the Potency entry in [8], in [6] and in test [7] was “inactive” throughout.
For the compound `NCCCCCC(=O)O`, the Potency result in [8], in [6] and in test [7] was “inactive” throughout.
With `Nc1nc2c(ncn2COC(CO)CO)c(=O)[nH]1`, the Potency result in test [8], in [6] and in test [7] was “inactive” each time.
For the compound `CC(C)NCC(O)COc1ccc(CCOCC2CC2)cc1` (stereo unspecified), the Potency entry in test [8], in test [6] and in [7] was “inactive” in each case.
In the case of `Nc1ccn([C@H]2CC[C@@H](CO)O2)c(=O)n1`, the Potency result in [8], in [6] and in [7] was “inactive” each time.
In the case of `O=c1[nH]cc(F)c(=O)[nH]1`, the Potency entry in [8], in test [6] and in [7] was “inactive” in each case.
Consider `Cn1c(=O)c2[nH]cnc2n(C)c1=O`, for which the Potency result in test [8], in test [6] and in test [7] was “inactive” each time.
As for `CCN1CCCC1CNC(=O)c1cc(S(=O)(=O)CC)c(N)cc1OC` (stereo unspecified), the Potency result in test [8], in [6] and in [7] was “inactive” in each case.
With `CCOC(=O)c1ncn2c1CN(C)C(=O)c1cc(F)ccc1-2`, the Potency entry in test [8], in [6] and in [7] was “inactive” throughout.
As for `NCCc1cnc[nH]1`, the Potency result in test [8], in test [6] and in [7] was “inactive” in each case.
Turning to `CCC1(C)CC(=O)NC1=O` (stereo unspecified), the Potency result in test [8], in test [6] and in [7] was “inactive” in each case.
For `Cc1cc(C(C)(C)C)cc(C)c1CC1=NCCN1`, the Potency result in test [8], in [6] and in [7] was “inactive” in each case.
As for `O=C(C1CCCCC1)N1CC(=O)N2CCc3ccccc3C2C1` (stereo unspecified), the Potency result in [8], in test [6] and in test [7] was “inactive” in each case.
Consider `CC(C(=O)O)c1cccc(C(=O)c2ccccc2)c1` (stereo unspecified), for which the Potency result in test [8], in test [6] and in test [7] was “inactive” throughout.
For `CCc1cccc2c3c([nH]c12)C(CC)(CC(=O)O)OCC3` (stereo unspecified), the Potency result in test [8], in test [6] and in test [7] was “inactive” in each case.
Turning to `CC[N+](CC)(CC)CCOc1cccc(OCC[N+](CC)(CC)CC)c1OCC[N+](CC)(CC)CC`, in test [8], the Potency is 44.7 µM (active). For the same compound, the Potency result in [6] and in test [7] was “inactive” throughout.
For `CN(C)c1nc(N(C)C)nc(N(C)C)n1`, the Potency result in [8], in test [6] and in test [7] was “inactive” throughout.
Turning to `CN(CCOc1ccc(NS(C)(=O)=O)cc1)CCc1ccc(NS(C)(=O)=O)cc1`, the Potency entry in test [8], in test [6] and in test [7] was “inactive” each time.
On to `COc1cc2nc(N3CCN(C(=O)C4COc5ccccc5O4)CC3)nc(N)c2cc1OC` (stereo unspecified), for which the Potency in [8] is 56.2 µM (active); in [6] it was 26.7 µM (active); in test [7], 9.07 µM (active) and 24.1 µM (active).
